# Most compounds without a hit are left out; they make up all but 4.1% or so of the library.
# MazF activator = increases E. coli MazEF RNase cleavage of RNA | FAM/BHQ RNA-DNA oligo cleavage fluorescence, 5 h | P0AE70 | actives 0.32% (n = 350,000) | AID 504720 | activation, % at 20 µM; in the data active = activation above about 50%
# BoNT-A LC inh2 = BoNT A light chain protease inhibition; actives 0.17% (n = 360,000); multiplex microsphere protease substrate cleavage, flow cytometry; AID 588499; inhibition, % at 10 µM
# Anthrax LF prot = anthrax lethal factor protease inhibition | P15917 | actives 0.12% (n = 360,000) | multiplex microsphere protease cleavage assay, LF | inhibition, % at 10 µM
# VHR inh abs = blocks human VHR1 dual specificity phosphatase; P51452; recombinant VHR phosphatase, pNPP absorbance; inhibition, % at 13.3 µM; actives 0.52% (n = 290,000); AID 1654; in the data active = inhibition above about 50%
# Bead autofluor = compound fluorescence in toxin protease inhibitor counterscreen. actives 3.1% (n = 360,000). fluorescence intensity (no concentration beside the values). AID 624483. compound autofluorescence counterscreen, microsphere flow cytometry; active compounds read high; in the data active = fluorescence intensity above about 16000; inconclusive = no clear call, values can overlap the other calls
# BoNT-F LC inh = BoNT F light chain protease inhibition | Multiplex microsphere protease cleavage assay, flow cytometry | inhibition, % at 10 µM | actives 0.22% (n = 360,000); in the data active = inhibition above about 35%, passing the limit was not always enough; inconclusive = no clear call, values can overlap the other calls
# Hits are given with their value; - = inactive; ? = inconclusive; . = not tested or not shown. Rule as the data show it, unless noted: active = inhibition above about 30%; inconclusive = no clear call, values can overlap the other calls; inactive = below that.
SMILES,MazF activator,BoNT-A LC inh2,Anthrax LF prot,VHR inh abs,Bead autofluor,BoNT-F LC inh
CC(Sc1nnc(N)s1)C(=O)Nc1ccc2c(c1)OCO2 (stereo not drawn),-,-,-,.,-,-
CCOc1ccccc1NC(=O)CSc1nnc(-c2cccnc2)o1,-,-,-,.,-,-
CCOc1cc(/C=C2\COc3ccccc3C2=O)cc(Br)c1OCC(=O)N(C)C,-,-,-,-,-,-
CC(C(=O)NCc1cccc(Cl)c1)N1C(=O)c2ccccc2C1=O (stereo not drawn),-,-,-,-,-,-
COc1ccc(C=NCCC2(O)CC(C)N(C)CC2C)cc1 (stereo not drawn),-,-,-,-,-,54
Cc1cnn(CCC(=O)NNC(=S)NCC(C)C)c1,-,-,-,-,-,-
C(=N\n1cnc2ccccc21)/c1cccnc1,-,-,-,-,22275,-
O=C(Nc1ccc2c(c1)OCO2)N1CCN(c2ccccc2)CC1,-,-,-,-,-,-
O=C(COc1ccc(S(=O)(=O)N2CCCC2)cc1Cl)NC1CC1,-,-,-,-,24369,-
CC(C)n1nnnc1SCC(=O)N1CCN(Cc2ccc3c(c2)OCCO3)CC1,-,-,-,.,-,-
Cc1ccc(C)c(Cn2nnc3c(=O)[nH]c(C(=O)NCc4ccco4)nc32)c1,-,-,-,-,22656,-
O=C(CCNC(=O)C1CCN(S(=O)(=O)c2ccc(F)cc2)CC1)NCc1ccc(Cl)cc1,-,-,-,-,-,-
Cc1cc(=O)oc(C)c1C(=O)NCC(C)C,-,-,-,-,-,-
CC(Oc1cccc(Br)c1)C(=O)NNC(=O)CCS(=O)(=O)c1ccccc1 (stereo not drawn),-,-,-,.,-,-
O=[N+]([O-])c1nn(-c2cccc(Cl)c2)n(O)c1=NCc1cccnc1,-,-,-,-,-,35
Cc1ccccc1Cn1cc(NC(=O)c2noc3c2CC(C(C)(C)C)CC3)cn1 (stereo not drawn),-,?,-,-,16905,-
Clc1ccccc1CN1CCN(c2ccccc2)CC1,-,-,-,-,-,-
COc1ccc(C(CNC(=O)c2cccc(S(=O)(=O)N(C)c3ccccc3)c2)N2CCCC2)cc1 (stereo not drawn),-,-,-,.,59722,-
COc1ccccc1C(=O)COC(=O)Cc1c[nH]c2ccccc12,-,-,-,.,-,-
O=C1CCC(C(=O)OCc2c(Cl)cccc2Cl)N1 (stereo not drawn),-,-,-,-,20438,-
COc1ccccc1N(CC(=O)NCCSCc1cccc(C)c1)S(=O)(=O)c1ccccc1,-,-,-,-,-,-
Cc1cccc(-n2ccnc2SCC(=O)c2c(N)n(C3CC3)c(=O)[nH]c2=O)c1C,-,-,-,.,-,-
CS(=O)(=O)N1CCN(c2ccccc2NC(=O)c2cc(Br)ccc2Cl)CC1,-,-,-,-,-,-
COc1ccc(C)cc1NC(=O)CC(O)(C(F)(F)F)C(F)(F)F,-,-,-,-,?,-
Cc1ccc(-c2ccc(/C=N/N=C3/NC(=O)C(CC(=O)O)S3)o2)c([N+](=O)[O-])c1 (stereo not drawn),-,-,-,-,-,-
SMILES,MazF activator,BoNT-A LC inh2,Anthrax LF prot,VHR inh abs,Bead autofluor,BoNT-F LC inh
CCOC(=O)C(C)n1cnc2c(oc3ccccc32)c1=O (stereo not drawn),-,-,-,51,-,-
O=C(COC(=O)Cc1cccs1)NCC(=O)Nc1ccc(F)cc1,-,-,-,.,-,-
O=C(Nc1c(S(=O)(=O)c2ccc(Cl)cc2)csc1Br)c1ccccc1Cl,-,.,.,-,.,.
COC(=O)c1ccccc1S(=O)(=O)N1CCC(C(=O)NC2CCCCC2C)CC1 (stereo not drawn),-,.,.,.,.,.
COc1ccc(Cn2nnnc2C(c2cc3ccc(OC)cc3[nH]c2=O)N2CCC(C)CC2)cc1 (stereo not drawn),-,-,-,-,31718,-
COc1ccc(CNCC(O)(c2ccc(Cl)cc2)c2ccc(Cl)cc2)cc1OC,-,-,-,-,18261,-
COCCCN1C(=O)c2ccc(C(=O)OCC(=O)N(CCC#N)c3cc(C)cc(C)c3)cc2C1=O,-,-,-,.,-,-
Cc1ccc(N(C)S(=O)(=O)c2c(C)[nH]c(C)c2C(=O)N2CCCC2)cc1,-,-,-,-,-,-
Cc1ccc(S(=O)(=O)NCCOc2nc(N3CCOCC3)nc(N3CCOCC3)n2)cc1,-,-,-,-,21551,-
CCC1OC(C(C)C)Cc2[nH][nH]c(=O)c21 (stereo not drawn),.,-,-,.,-,-
COc1ccc2c(c1)C(c1cccs1)=NNC(c1ccncc1)=N2,242,-,-,-,-,-
O=C(NCC(c1ccco1)N1CCCC1)c1cc2ccccc2s1 (stereo not drawn),-,-,-,.,16777,-
O=S(=O)(CCSc1ccccn1)c1nc2ccccc2s1,-,-,-,-,23137,-
O=C(c1ccccc1)N1N=C(c2ccccc2)CC1c1ccc2nccnc2c1 (stereo not drawn),-,-,-,-,-,-
O=C(Nc1ccc(F)cc1)Nc1ccccc1F,-,-,-,56.3,-,-
N#Cc1sc2nc3c(c(-c4cccnc4)c2c1N)CCC3,-,-,-,-,-,-
CC(=O)C(C)Oc1ccc2c3c(c(=O)oc2c1)CCCCC3 (stereo not drawn),-,?,-,-,19944,-
CN1CCN(c2nc(N(C)C)oc(=O)c2C#N)CC1,-,-,-,-,22716,-
COc1ccc(Nc2nc(C(=O)NCCCN3CCOCC3)cs2)cc1,-,-,-,-,16850,-
CCn1nc(NC(=O)C(C)C)c2cc3cccc(C)c3nc21,-,-,-,56,-,-
Cc1c(OCC(=O)C(C)(C)C)ccc2c3c(c(=O)oc12)CCCC3,-,-,-,-,-,?
c1ccc2c(c1)CC/C2=N/Nc1nc2ccccc2[nH]1,-,-,-,-,-,-
CCOc1ccc(NC(=O)C2CCN(C(=O)NCc3ccccc3)CC2)cc1,-,-,-,-,22864,-
COc1cccc(N2C(=O)C(CC(=O)Nc3ccccc3)N(C3CCCCC3)C2=O)c1 (stereo not drawn),-,-,-,-,19391,-
CCOc1cc2[nH]c(=S)n(C3CC3)c(=O)c2cc1OCC,-,-,-,-,-,-
SMILES,MazF activator,BoNT-A LC inh2,Anthrax LF prot,VHR inh abs,Bead autofluor,BoNT-F LC inh
COc1ccc(CC(=O)Nc2ccc(OC)c(NC(=O)c3ccco3)c2)cc1,-,-,-,-,-,-
O=C(OCC(=O)N1CCOCC1)c1cccc(S(=O)(=O)Nc2ccc(F)cc2)c1,-,-,?,.,?,-
Cc1ccc2c(c1)N(CC(=O)NC1CCCC(C)C1C)C(=O)c1cccnc1O2 (stereo not drawn),-,-,-,-,-,-
CC(C)(C)c1cc(C(=O)NCc2cc(F)cc3c2OCOC3)n(Cc2ccccc2)n1,-,-,-,-,-,?
O=c1c2c3c(sc2n(CCN2CCCCC2)c(=O)n1Cc1ccco1)CCCCC3,-,?,-,-,27290,-
COc1ccccc1C(=O)N/C(=C\c1cn(S(=O)(=O)N(C)C)c2ccccc12)C(=O)NCCCN1CCOCC1,-,-,-,-,-,-
Cc1c(O[C@@H]2O[C@H](CO)[C@@H](O)[C@H](O)[C@H]2O)c(CO)c(O[C@@H]2O[C@H](CO)[C@@H](O)[C@H](O)[C@H]2O)c2c1O[C@@H](c1ccccc1)C[C@@H]2O,-,-,-,.,-,-
COC(=O)c1ccc(CSc2nc(N)cc(N)n2)cc1,-,-,-,-,23371,-
CC1CC(CC(C)C(=O)Nc2nncs2)C(=O)O1 (stereo not drawn),-,?,-,-,22855,-
Cc1cc2ncn(/N=C/c3ccc4c(c3)OCO4)c2cc1C,-,-,-,-,-,-
Nc1nc2c(nc(SCc3ccccc3Br)n2[C@@H]2O[C@H](CO)[C@@H](O)[C@H]2O)c(=O)[nH]1,-,-,-,-,-,-

# High-throughput results as filed in PubChem.
